A selection: hits, their analogues and other compounds. The true share with any hit is near 10%.
HP1b chromo inh: HP1-beta chromodomain-methylated histone interaction inhibition. P83916. actives 0.56% (n = 390,000). Potency, µM (highest dose often 114 µM), for the others: at the top dose activity change, negative = inhibition, hits mostly inhibitors. AlphaScreen HP1-beta / biotin-H3K9me3 peptide binding; further: potency means the concentration at half of the fitted maximal effect; nearly all actives have a fitted effect of over 70% in size
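AlphaScreen: HP1-beta (50 nM) preformed 30 min with biotin-H3(1-18)K9me3 peptide (50 nM) in PBS pH 7.4, 0.01% Tween-20. Compound added for 30 min at RT, then streptavidin donor/nickel chelate acceptor beads (10 ug/mL) for 30 min.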
G9a block: inhibitors of human histone lysine methyltransferase G9a | Q96KQ7 | G9a H3K9 monomethylation, AlphaScreen, 2 h | Potency, µM (doses to about 102 µM), for the others: top-dose activity, negative = inhibition, hits mostly inhibitors | actives 8.8% (n = 350,000); further: potency means the concentration at half of the fitted maximal effect; on the % scale 0 is the no-effect control and ±100 the full control effect; nearly all actives have a fitted effect of over 75% in size
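Chemiluminescent proximity detection of H3K9 monomethylation, read after 10 min bead incubation in the dark. Reaction: 20 nM G9a, 500 nM biotin-H3K9 peptide, 20 uM SAM cofactor, 2 h, room temperature, following 15 min enzyme-compound preincubation.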
BAZ2B inh: blocks human BAZ2B | Q9UIF8 | AID 504333 | AlphaScreen BAZ2B-H3K14Ac peptide displacement | actives 4.4% (n = 360,000) | Potency, µM (titrated, usually from 114 µM), for inactives: top-dose activity change, negative = inhibition, actives largely listed as inhibitors; further: potency means the concentration at half of the fitted maximal effect; on the % scale 0 is the no-effect control and ±100 the full control effect; nearly all actives have a fitted effect of over 60% in size
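Protein-peptide AlphaScreen: BAZ2B 50 nM, b-H3K14Ac 50 nM, 1x PBS pH 7.4 + 0.01% Tween-20. Preincubation 30 min RT; cpd 30 min RT (top 110 uM); beads 20 min RT, light-protected.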
JMJD2A Tudor inh: JMJD2A Tudor domain (human) inhibition. actives 4.4% (n = 390,000). Potency, µM (doses to about 114 µM), for inactives: at the highest dose activity change, negative = inhibition, actives largely listed as inhibitors. O75164. AlphaScreen JMJD2A-Tudor / H3K4me3 peptide binding; further: potency means the concentration at half of the fitted maximal effect; on the % scale 0 is the no-effect control and ±100 the full control effect; nearly all actives have a fitted effect of over 50% in size
Six1-Eya2 inh: Six1/Eya2 interaction inhibition. Q15475+O00167. AlphaScreen GST-Six1/His-Eya2 binding, biochemical; stronger effect = lower value. actives 0.56% (n = 360,000). activity change, % (no concentration beside the values); in the data active means activity change below about -65%; inconclusive means mostly about -30% to -63%; further: on the % scale 0 is the no-effect control and ±100 the full control effect
Target sequence (O00167 whole entry, looked up): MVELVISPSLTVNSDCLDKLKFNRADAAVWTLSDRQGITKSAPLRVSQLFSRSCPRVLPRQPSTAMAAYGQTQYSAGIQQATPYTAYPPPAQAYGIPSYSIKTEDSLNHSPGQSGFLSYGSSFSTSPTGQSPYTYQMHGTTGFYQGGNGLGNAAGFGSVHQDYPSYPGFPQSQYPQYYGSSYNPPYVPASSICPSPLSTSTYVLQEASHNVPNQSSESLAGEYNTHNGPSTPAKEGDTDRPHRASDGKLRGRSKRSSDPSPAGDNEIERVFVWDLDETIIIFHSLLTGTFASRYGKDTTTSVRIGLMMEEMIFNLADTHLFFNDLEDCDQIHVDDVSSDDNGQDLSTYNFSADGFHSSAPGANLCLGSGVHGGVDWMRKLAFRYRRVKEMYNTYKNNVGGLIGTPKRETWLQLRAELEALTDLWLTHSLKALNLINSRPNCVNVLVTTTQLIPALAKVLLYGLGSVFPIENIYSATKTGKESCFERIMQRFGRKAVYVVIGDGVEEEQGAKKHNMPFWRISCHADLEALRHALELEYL
Target sequence (Q15475 whole entry, looked up): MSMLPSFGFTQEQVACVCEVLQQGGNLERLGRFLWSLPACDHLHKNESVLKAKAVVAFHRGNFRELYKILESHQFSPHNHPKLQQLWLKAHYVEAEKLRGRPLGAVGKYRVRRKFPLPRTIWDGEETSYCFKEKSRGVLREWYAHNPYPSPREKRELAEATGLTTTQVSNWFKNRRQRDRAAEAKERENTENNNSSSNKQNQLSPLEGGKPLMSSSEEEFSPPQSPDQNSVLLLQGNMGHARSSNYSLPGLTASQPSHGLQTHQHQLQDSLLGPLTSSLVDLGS
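GST-Six1 + His-Eya2 (5X stock: 250/500 nM); Tris pH 8.0, 300 mM NaCl, 0.05% BSA, 0.02% Tween 20; GSH donor/Ni acceptor beads; 1 h 37 °C dark; AlphaScreen readout.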
CtBP-E1A inh: blocks the CtBP interaction with E1A; AlphaScreen GST-E1A/His-CtBP binding, 1536-well; stronger effect = lower value; activity change, % (concentration not given with the values); actives 0.49% (n = 340,000); AID 651724; in the data active means activity change below about -65%; inconclusive means mostly about -30% to -63%; further: on the % scale 0 is the no-effect control and ±100 the full control effect
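Homogeneous bead-based format: GST-tagged E1A captured on glutathione donor beads, His-tagged CtBP on nickel acceptor beads; compounds precede bead addition by 2 h at 37 °C.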
The depositor's hits bear a star; ? = inconclusive; nt = no result given; [ ] = dose if it differs, or a comment. Unless noted, the call rests on the fitted dose curve; in most records, active means well fitted inhibition curve with a large enough effect; inconclusive means small, poorly fitted or top-dose-only effect; inactive means no such curve, though single readings can be large or run the other way.

SMILES | HP1b chromo inh | G9a block | BAZ2B inh | JMJD2A Tudor inh | Six1-Eya2 inh | CtBP-E1A inh
O=C(COc1ncnc2ccc(Br)cc12)N1CCOCC1 | 20% | 1.1µM* | -22% | -13% | 7 | -5
Nc1c(C(=O)Nc2cccc(Cl)c2Cl)sc2nc(-c3cccnc3)ccc12 | 64% | 89µM* | -2% | -12% | 10 | 13
COC(=O)CCC(=O)Nc1ccc(N=Nc2ccccc2)cc1 | 6% | 10µM* | 40µM* | ? | -19 | -20
CCCCCC[n+]1c(-c2ccc(Cl)cc2Cl)csc1Nc1ccccc1 | -12% | ? | ? | ? | -3 | 0
COCCNc1ccc2cc(S(=O)(=O)N3CCCCC3)ccc2n1 | 37% | -2%[59 µM] | 2% | 6% | nt | nt
COC(=O)c1ccc(NC(=O)CN2C(=O)CNC2=O)cc1 | 39% | 13µM* | 2% | 0% | -2 | 4
C[C@H](CO)N1C[C@H](C)[C@@H](CN(C)C(=O)Nc2ccc3c(c2)OCO3)Oc2c(NS(=O)(=O)c3ccc(F)cc3)cccc2C1=O | 25% | nt | nt | -13% | 2 | -1
COc1ccc(OCCn2nnc3sc4c(c3c2=O)CCC(C(C)(C)C)C4)cc1 (stereo unspecified) | 72% | 39%[59 µM] | 4% | -21% | nt | nt
O=C(Sc1nnc(-c2ccccc2)o1)N1c2ccccc2Sc2ccccc21 | -20% | 8.9µM* | ? | 50µM* | ? | -18
O=C(N=C1c2ccccc2CN1c1ccc(F)cc1)c1ccc(Cl)nc1 | 23% | 22µM* | 4% | -12% | -4 | 1
COc1ccc(-c2ocnc2C(=O)N2CCN(C(=O)C(c3ccccc3)c3ccccc3)CC2)cc1 | 18% | 50µM* | -30% | -20% | 7 | -8
COc1ccccc1-n1c(=S)[nH]c2c(sc(=S)n2-c2ccccc2)c1=O | 23% | -7% | -16% | ? | -19 | -27
COc1ccccc1C(=O)C1CCCN(C(=O)c2cn3cc(Cl)ccc3n2)C1 (stereo unspecified) | 34% | 28µM* | -26% | -6% | -2 | 11
CCc1ccc(S(=O)(=O)c2cn(C)c3cc(N4CCC(C)CC4)c(F)cc3c2=O)cc1 | 25% | 2%[59 µM] | 0% | -2% | nt | nt
CCCCN1CC(COCc2ccccc2)Oc2cccc(OCc3ccc(OC)cc3)c2S1(=O)=O (stereo unspecified) | nt | nt | nt | nt | 4 | 0
Nc1ccc(Br)c2c1C(=O)c1ccccc1C2=O | ? | 4%[0.0925 µM] | 10µM* | ? | ? | -75*
Cn1cnnc1SCC(=O)Nc1cccc(S(=O)(=O)N2CCOCC2)c1 | 47% | -7% | 6% | 6% | 5 | 6
CC(=O)Nc1nc2n(n1)C(c1ccccc1)C=C(c1ccccc1)N2 (stereo unspecified) | 40% | ? | 79µM* | 89µM* | -13 | 9
Cc1ccc(NC2CCCN(C(=O)CCN3CCCCO3)C2)cc1C (stereo unspecified) | 15% | 32µM* | -29% | -7% | -2 | 9
CCOC(=O)Cn1cc(Cn2c3ccccc3c(=O)n2C(C)C)nn1 | nt | nt | nt | nt | 1 | 7
Cc1cc(NS(=O)(=O)c2ccc(NC(=O)c3cnc4scc(C)n4c3=O)cc2)nc(C)n1 | 18% | ? | 9% | -19% | 0 | -13
O=S(=O)(c1ccc(F)cc1)c1nc(-c2ccco2)oc1NCCCn1ccnc1 | nt | nt | nt | nt | -16 | 3
Cc1ccsc1S(=O)(=O)N1CCCC(CCC(=O)NCc2ccccc2F)C1 (stereo unspecified) | 57% | 79µM* | -16% | -16% | 1 | -8
CC1(C(=O)NS(=O)(=O)c2ccc(C#N)cc2)CCN1C(=O)C1(c2ccccc2)CC1 (stereo unspecified) | nt | nt | nt | nt | 1 | 4

Source: PubChem BioAssay
